For six molecules, Potency and outcome results are on record in PubChem BioAssay (Tox21).

Each structure is given as a SMILES string. Where “and” joins values, the source holds several entries; their conditions need not be identical. Equal entries are not always repeated. Records with an inconclusive call do not appear. Some compounds were tested as several samples or in several runs, with calls that do not always agree. Calls of active or inactive are those of the source. Unless noted, the call rests on the fitted dose curve; in most records, active means well fitted curve in the direction sought with a large enough effect in the repeat runs; inconclusive means weak or mixed curves; inactive means no such curve, though single readings can be large; an effect the other way counts as inactive or inconclusive.

A short description of assay [1]: qHTS assay to identify aromatase inhibitors - cell viability counter screen (AID 743084).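 Further: cells stimulated with testosterone during compound exposure; nearly all actives have a fitted effect of over 55% in size.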 Further: potency means the concentration at half of the fitted maximal effect.
Assay [2] deals with Aryl hydrocarbon receptor (Homo sapiens) (UniProt P35869). Description: qHTS assay to identify small molecule that activate the aryl hydrocarbon receptor (AhR) signaling pathway (AID 743085). Further: nearly all actives have a fitted effect of over 15% in size. Further: potency means the concentration at half of the fitted maximal effect.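 On activation: HG2L7.5c1 human HepG2 liver cells with stably integrated DRE-driven firefly reporter; series mostly up to about 70 µM.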 A digest of the protocol: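 Luminescence (ONE-Glo) from a dioxin-responsive-element luciferase reporter in HG2L7.5c1 HepG2 cells after 24 hr compound exposure at 37C; viability measured by CellTiter-Fluor fluorescence beforehand.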

Assay [3] is described as follows: qHTS assay to identify small molecule that activate the aryl hydrocarbon receptor (AhR) signaling pathway - cell viability counter screen (AID 743086). Further: nearly all actives have a fitted effect of over 45% in size. Further: potency means the concentration at half of the fitted maximal effect. A digest of the protocol:
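Cytotoxicity counter screen: CellTiter-Fluor signal (30 min, 37 C) in 4000 HepG2 cells/well carrying the DRE-luciferase reporter, following 24 h compound exposure at 37 C.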

Assay [4] deals with Peroxisome proliferator-activated receptor gamma (Homo sapiens) (UniProt P37231). In words: qHTS assay to identify small molecule agonists of the peroxisome proliferator-activated receptor gamma (PPARg) signaling pathway (AID 743094; active means well fitted activation curve with a large enough effect in the signal ratio in the repeat runs, not every such curve was filed as active; the % refers to the signal ratio). In short, it runs like this:
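Cell-based bla reporter, HEK293H background, PPARg-driven UAS. Pre-incubation 5 h, 37C, 5% CO2. Compound 17 h, 37C. Substrate 1 h RT; fluorescence.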

The target is the same in assay [5]. In words: qHTS assay to identify small molecule antagonists of the peroxisome proliferator-activated receptor gamma (PPARg) signaling pathway (AID 743191; calls by dose curve; further: series mostly up to about 63 µM; nearly all actives have a fitted effect of over 30% in size). In short, it runs like this: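 Beta-lactamase reporter under UAS control in HEK293H PPARg-bla cells; compound treatment 17 h at 37C. Read-out: fluorescence intensity after 1 h room-temperature incubation with LiveBLAzer B/G FRET substrate.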

Assay [6] in a line: qHTS assay to identify small molecule antagonists of the peroxisome proliferator-activated receptor gamma (PPARg) signaling pathway - cell viability counter screen (AID 743194). Further: nearly all actives have a fitted effect of over 55% in size. Further: potency means the concentration at half of the fitted maximal effect. In short, it runs like this: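 Viability was measured as CellTiter-Glo luminescence in GeneBLAzer PPARg UAS-bla HEK293H cells. These cells had been exposed 17 h at 37 C to compounds together with rosiglitazone at 50 nM final, with the beta-lactamase readout taken in the same wells.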

Assay [7] in a line: qHTS assay for small molecule agonists of the antioxidant response element (ARE) signaling pathway (AID 743202; active means well fitted activation curve with a large enough effect in the signal ratio in the repeat runs, not every such curve was filed as active; the % refers to the signal ratio). A digest of the protocol:
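After 16 hours of compound treatment at 37 C, HepG2 cells with a stably integrated ARE-driven beta-lactamase reporter were loaded 2 hours at room temperature with LiveBLAzer B/G FRET substrate and fluorescence intensity measured.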

The nature of assay [8]: qHTS assay for small molecule agonists of the antioxidant response element (ARE) signaling pathway - cell viability counter screen (AID 743203; calls by dose curve; further: nearly all actives have a fitted effect of over 55% in size; further: potency means the concentration at half of the fitted maximal effect). A digest of the protocol:
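Measured in the same wells as the beta-lactamase ARE reporter, this read-out is CellTiter-Glo luminescence from HepG2 ARE-bla cells given compounds for 16 hrs.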

A short description of assay [9]: qHTS assay for small molecule activators of the heat shock response signaling pathway - cell viability counter screen (AID 743209). Further: nearly all actives have a fitted effect of over 50% in size. Further: potency means the concentration at half of the fitted maximal effect. In short, it runs like this: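 Same-well multiplex: after 2.5 h room-temperature incubation with LiveBLAzer B/G substrate and fluorescence reading, CellTiter-Glo reagent was added to HSE-bla HeLa cells that had received compound for 5 h at 37 C; luminescence read after 30 min.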

Assay [10] is described as follows: qHTS assay to identify small molecule agonists of the peroxisome proliferator-activated receptor delta (PPARd) signaling pathway - cell viability counter screen (AID 743211). Further: nearly all actives have a fitted effect of over 55% in size. Further: potency means the concentration at half of the fitted maximal effect. In short, it runs like this: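 Viability was measured as CellTiter-Glo luminescence (30 min, room temperature) in the same wells as the beta-lactamase readout. GeneBLAzer PPARd UAS-bla HEK293H cells received compound after 5 h plating and were incubated 17 h at 37 C.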

Assay [11] can be described thus: qHTS assay to identify small molecule antagonists of the peroxisome proliferator-activated receptor delta (PPARd) signaling pathway - cell viability counter screen (AID 743213). Further: nearly all actives have a fitted effect of over 50% in size. In short, it runs like this: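 CellTiter-Glo was added to PPARd-bla HEK293H wells following 17 h compound treatment in the presence of 300 nM L165041. Luminescence was recorded after 30 min at room temperature.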

A short description of assay [12]: qHTS assay to identify small molecule agonists of the farnesoid-X-receptor (FXR) signaling pathway - cell viability counter screen (AID 743218). Further: nearly all actives have a fitted effect of over 45% in size. Further: potency means the concentration at half of the fitted maximal effect. In short, it runs like this: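 Readout: CellTiter-Glo luminescence, 30 min RT, multiplexed after the FXR-bla FRET reading. HEK 293T FXR-UAS-bla cells received compound 5 h post-plating and were incubated 16 h at 37 C.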

Assay [13] in a line: qHTS assay to identify small molecule antagonists of the farnesoid-X-receptor (FXR) signaling pathway - cell viability counter screen (AID 743221; active means well fitted cell-killing curve with a large enough effect in the repeat runs, not every such curve was filed as active; further: nearly all actives have a fitted effect of over 50% in size). A digest of the protocol:
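Cytotoxicity counter screen run in the FXR-bla reporter wells: HEK 293T cells exposed to compound with 50 uM (final) chenodeoxycholic acid for 16 h, 37 C, then viability measured by CellTiter-Glo luminescence after 30 min, room temperature.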

The target in assay [14] is Vitamin D3 receptor (Homo sapiens) (UniProt P11473). Description: qHTS assay to identify small molecule agonists of the vitamin D receptor (VDR) signaling pathway (AID 743222; calls by dose curve). A digest of the protocol: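 Following 4 h attachment at 37C, VDR-bla cells (2,000 per well) received DMSO-dissolved compounds or controls. After 16 h incubation, LiveBLAzer B/G FRET substrate was added and fluorescence read 2 h later at room temperature.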

The target is the same in assay [15]. In words: qHTS assay to identify small molecule antagonists of the vitamin D receptor (VDR) signaling pathway (AID 743223; active means well fitted inhibition curve with a large enough effect in the signal ratio in the repeat runs, not every such curve was filed as active; the % refers to the signal ratio; further: potency means the concentration at half of the fitted maximal effect). In short, it runs like this: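 Antagonist mode: compound added to VDR-bla cells alongside agonist 1alpha,25-dihydroxyvitamin D3 (3 nM final), incubation 16 h at 37C. Read-out is LiveBLAzer FRET fluorescence, 2 h at room temperature.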
Assay [16] is described as follows: qHTS assay for small molecule activators of the heat shock response signaling pathway (AID 743210; active means well fitted activation curve with a large enough effect in the signal ratio in the repeat runs, with a control signal flat, not every such curve was filed as active; the % refers to the signal ratio; further: series mostly up to about 63 µM). A digest of the protocol:
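Compound exposure lasted 5 h at 37 C in HeLa cells carrying a heat-shock-element-driven beta-lactamase reporter. Read-out: fluorescence intensity after 2.5 h room-temperature loading with LiveBLAzer B/G FRET substrate.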

The target in assay [17] is Peroxisome proliferator-activated receptor delta (Homo sapiens) (UniProt Q03181). Description: qHTS assay to identify small molecule agonists of the peroxisome proliferator-activated receptor delta (PPARd) signaling pathway (AID 743212; calls by dose curve). A digest of the protocol:
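Beta-lactamase reporter readout: a ratiometric FRET signal from the LiveBLAzer substrate after 2 h at room temperature. Compound exposure at 37 °C in PPARδ-bla HEK293H cells driven by an upstream activator sequence.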

In assay [18] the target is Bile acid receptor (Homo sapiens) (UniProt Q96RI1). In words: qHTS assay to identify small molecule antagonists of the farnesoid-X-receptor (FXR) signaling pathway (AID 743217; active means well fitted inhibition curve with a large enough effect in the signal ratio in the repeat runs, not every such curve was filed as active; the % refers to the signal ratio). A digest of the protocol:
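FRET fluorescence after 2 h room-temperature LiveBLAzer loading gives the readout. Prior step: FXR-bla HEK 293T cells, seeded and incubated 5 h, received test compounds plus 50 uM final CDCA for 16 h at 37 °C.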

Assay [19] has the same target. Description: qHTS assay to identify small molecule agonists of the farnesoid-X-receptor (FXR) signaling pathway (AID 743220; active means well fitted activation curve with a large enough effect in the signal ratio in the repeat runs, not every such curve was filed as active; the % refers to the signal ratio). A digest of the protocol: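 FXR-UAS-bla HEK 293T cells carrying a UAS-driven beta-lactamase reporter were plated for 5 h at 37C/5% CO2, then exposed to DMSO-dissolved Tox21 10K compounds for 16 h at 37C. A LiveBLAzer B/G FRET substrate was loaded for 2 h at room temperature before fluorescence reading.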

Assay [20] has as its target Peroxisome proliferator-activated receptor delta (Homo sapiens) (UniProt Q03181). Description: qHTS assay to identify small molecule antagonists of the peroxisome proliferator-activated receptor delta (PPARd) signaling pathway (AID 743215; active means well fitted inhibition curve with a large enough effect in the signal ratio in the repeat runs, not every such curve was filed as active; the % refers to the signal ratio;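 further: cells stimulated with agonist L165041 at 300 nM final during compound exposure; series mostly up to about 62 µM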). A digest of the protocol: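 Fluorescence from cleaved LiveBLAzer B/G FRET substrate (2 h, room temperature) reports PPARd-driven beta-lactamase in HEK293H UAS-bla cells. Cells had been treated 17 h at 37 C with compound plus 300 nM final L165041.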

Sequence of Aryl hydrocarbon receptor (Homo sapiens) (P35869 whole entry, looked up): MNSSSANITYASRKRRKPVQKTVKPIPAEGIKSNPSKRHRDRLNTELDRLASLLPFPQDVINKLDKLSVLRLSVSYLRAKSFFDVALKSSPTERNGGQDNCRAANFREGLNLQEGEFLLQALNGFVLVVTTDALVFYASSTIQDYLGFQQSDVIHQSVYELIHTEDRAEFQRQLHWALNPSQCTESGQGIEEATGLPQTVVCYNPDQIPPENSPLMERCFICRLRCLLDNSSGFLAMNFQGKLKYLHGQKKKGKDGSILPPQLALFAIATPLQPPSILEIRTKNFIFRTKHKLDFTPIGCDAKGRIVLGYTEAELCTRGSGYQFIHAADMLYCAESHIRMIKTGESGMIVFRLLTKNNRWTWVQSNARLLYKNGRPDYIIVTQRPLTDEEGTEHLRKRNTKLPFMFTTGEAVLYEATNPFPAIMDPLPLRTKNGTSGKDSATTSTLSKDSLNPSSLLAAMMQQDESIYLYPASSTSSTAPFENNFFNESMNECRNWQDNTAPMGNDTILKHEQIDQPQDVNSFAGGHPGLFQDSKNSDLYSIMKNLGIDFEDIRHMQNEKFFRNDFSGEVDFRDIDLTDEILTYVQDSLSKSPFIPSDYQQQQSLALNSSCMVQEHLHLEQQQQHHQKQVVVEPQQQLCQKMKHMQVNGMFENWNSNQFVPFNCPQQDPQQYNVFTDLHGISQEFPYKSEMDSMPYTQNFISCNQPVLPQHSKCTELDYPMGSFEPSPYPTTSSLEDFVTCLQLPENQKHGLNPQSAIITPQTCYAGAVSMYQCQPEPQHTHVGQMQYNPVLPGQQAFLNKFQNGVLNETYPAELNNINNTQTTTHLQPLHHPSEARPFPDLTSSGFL
Sequence of Bile acid receptor (Homo sapiens) (Q96RI1 whole entry, looked up): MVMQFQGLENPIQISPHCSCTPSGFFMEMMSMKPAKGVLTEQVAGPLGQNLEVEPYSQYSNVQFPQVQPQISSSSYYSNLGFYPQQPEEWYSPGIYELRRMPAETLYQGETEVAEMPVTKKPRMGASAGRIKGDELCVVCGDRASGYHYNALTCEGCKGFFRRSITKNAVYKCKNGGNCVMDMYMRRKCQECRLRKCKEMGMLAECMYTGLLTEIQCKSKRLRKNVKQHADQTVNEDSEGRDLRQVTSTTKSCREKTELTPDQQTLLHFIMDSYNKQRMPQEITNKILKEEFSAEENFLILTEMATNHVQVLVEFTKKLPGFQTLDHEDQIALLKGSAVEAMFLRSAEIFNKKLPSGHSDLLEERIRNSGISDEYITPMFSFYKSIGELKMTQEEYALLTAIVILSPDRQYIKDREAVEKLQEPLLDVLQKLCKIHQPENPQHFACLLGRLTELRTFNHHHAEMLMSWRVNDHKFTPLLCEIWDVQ
Sequence of Peroxisome proliferator-activated receptor delta (Homo sapiens) (Q03181 whole entry, looked up): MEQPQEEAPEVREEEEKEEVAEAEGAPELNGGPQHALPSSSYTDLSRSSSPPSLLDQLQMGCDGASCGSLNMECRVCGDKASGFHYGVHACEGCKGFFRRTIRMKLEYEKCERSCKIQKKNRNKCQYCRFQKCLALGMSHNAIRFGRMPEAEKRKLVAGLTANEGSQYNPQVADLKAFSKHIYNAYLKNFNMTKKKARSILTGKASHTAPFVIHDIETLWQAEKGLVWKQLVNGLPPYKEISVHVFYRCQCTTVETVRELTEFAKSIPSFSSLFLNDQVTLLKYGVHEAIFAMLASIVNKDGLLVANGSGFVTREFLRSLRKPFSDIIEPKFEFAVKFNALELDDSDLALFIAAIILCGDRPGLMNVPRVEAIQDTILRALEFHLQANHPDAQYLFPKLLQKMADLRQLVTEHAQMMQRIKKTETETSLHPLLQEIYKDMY
Sequence of Peroxisome proliferator-activated receptor gamma (Homo sapiens) (P37231 whole entry, looked up): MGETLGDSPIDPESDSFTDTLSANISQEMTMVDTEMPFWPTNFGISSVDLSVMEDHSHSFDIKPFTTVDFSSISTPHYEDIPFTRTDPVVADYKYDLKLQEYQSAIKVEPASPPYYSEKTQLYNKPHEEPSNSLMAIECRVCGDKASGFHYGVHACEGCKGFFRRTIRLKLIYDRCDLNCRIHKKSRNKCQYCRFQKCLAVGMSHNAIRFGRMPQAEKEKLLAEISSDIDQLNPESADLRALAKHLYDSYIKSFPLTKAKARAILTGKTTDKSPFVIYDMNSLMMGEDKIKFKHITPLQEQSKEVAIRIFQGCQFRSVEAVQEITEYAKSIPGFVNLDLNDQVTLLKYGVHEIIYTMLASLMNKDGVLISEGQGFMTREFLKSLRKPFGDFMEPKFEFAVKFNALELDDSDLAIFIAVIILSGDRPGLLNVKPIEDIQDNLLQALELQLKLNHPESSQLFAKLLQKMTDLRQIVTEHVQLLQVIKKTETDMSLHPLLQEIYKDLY
Sequence of Vitamin D3 receptor (Homo sapiens) (P11473 whole entry, looked up): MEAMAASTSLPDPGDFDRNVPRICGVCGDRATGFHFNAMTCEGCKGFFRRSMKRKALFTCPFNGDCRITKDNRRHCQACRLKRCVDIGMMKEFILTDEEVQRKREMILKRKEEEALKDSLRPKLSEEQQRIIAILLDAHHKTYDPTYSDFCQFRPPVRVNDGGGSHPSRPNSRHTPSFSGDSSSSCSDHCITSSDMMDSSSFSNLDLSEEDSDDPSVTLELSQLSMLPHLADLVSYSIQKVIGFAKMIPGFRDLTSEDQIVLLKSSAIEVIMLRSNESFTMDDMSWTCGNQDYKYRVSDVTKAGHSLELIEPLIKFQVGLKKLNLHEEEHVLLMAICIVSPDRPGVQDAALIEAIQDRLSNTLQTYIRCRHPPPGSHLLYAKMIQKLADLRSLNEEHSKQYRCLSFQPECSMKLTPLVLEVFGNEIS

For `CC(O)(P(=O)(O)O)P(=O)(O)O`, the Potency result in assay [1], in [3], in [4], in [5], in assay [6] and in assay [7] was “inactive” throughout. The Potency result in [8], in assay [9], in assay [10], in assay [11], in assay [12] and in [13] was “inactive” in each case. Moreover, in assay [2], the Potency result was “inactive and 15.4 µM (active)”.

With `C1CCC(C(CC2CCCCN2)C2CCCCC2)CC1` (configuration not stated), the Potency in assay [1] is 18.8 µM (active); in assay [3], 18.8 µM (active); in assay [6], 33.5 µM (active); in [8], 29.8 µM (active); in assay [9] it was 33.5 µM (active); in assay [10] it was 26.6 µM (active). Moreover, the results for the Potency in assay [12] and in assay [15] were 23.7 µM (active) and 21.3 µM (active), respectively. In addition, the Potency entry in [2], in assay [5] and in assay [14] was “inactive” in each case.

As to `O=C(O)c1ccccc1`, the Potency entry in assay [1], in assay [2], in [3], in assay [4], in assay [5] and in assay [6] was “inactive” each time. The Potency entry in assay [7], in assay [8], in [9], in [10], in [11] and in assay [12] was “inactive” in each case. The Potency entry in assay [13], in assay [14] and in assay [15] was “inactive” each time.

Take `CCN(CC)C(=O)c1cccc(C)c1`: the Potency entry in assay [1], in assay [3], in [4], in [6], in assay [7] and in assay [8] was “inactive” each time. Further, the Potency result in assay [9], in assay [10], in assay [17], in [11], in assay [18] and in [12] was “inactive” in each case. The Potency result in assay [13], in assay [14] and in assay [15] was “inactive” in each case. Further, in [2], the Potency entry is “inactive and 60.5 µM (active)”. For the same molecule, the outcome in assay [16] and in [19] was inactive.

Consider `Nc1ccc(S(N)(=O)=O)cc1`, for which the Potency result in [1], in assay [2], in assay [3], in assay [6], in assay [7] and in [8] was “inactive” throughout. The Potency entry in assay [9], in assay [10], in assay [11], in assay [12] and in assay [13] was “inactive” in each case. Besides, the molecule was classed as inactive in assay [16].

On to `Cc1ncc([N+](=O)[O-])n1C`, for which the Potency entry in assay [1], in assay [2], in assay [3], in assay [6], in assay [7] and in assay [8] was “inactive” in each case. The Potency entry in assay [9], in assay [10], in [17], in [11], in [20] and in [18] was “inactive” each time. The Potency entry in [12], in [13], in assay [14] and in assay [15] was “inactive” throughout. In addition, the molecule was classed as inactive in [16] and in assay [19].
